Values of other authors in PubChem BioAssay AID977610.
Screen size: about 3,600 compounds; about 3,600 (100%) were called active. The limit is not given here; nearly all actives have Ki up to about 18000 µM. The set was probably picked from earlier hits. Some of the results follow. Numbered stars: 1 amine (or outer) side, 2 acyl side, 3 side chain; on linkers, the order of the positions; unused ones are H or OH. Square brackets hold non-standard residues; d marks the D form. Peptide text beside a SMILES is read from it. * marks the point of attachment. Orn(CH(NH2)2) = NC(N)NCCC[C@H](N)C(=O)O; X2 = O=C([C@H]1CCC[C@@H]1N[*:1])[*:2]; X1 = N[C@H]1CNC[C@@H]1C(=O)*; β3hL = CC(C)C[C@H](N)CC(=O)O

Experiment: PubChem AID 977610
Conditions: PDB protein-ligand complexes, literature Ki

**Q.** For `O=C(O)CCc1cccc(C(=O)O)c1`, which Ki (protein: FKBO, PDB entry 4bps) is on record?
**A.** 1020 µM (active)

**Q.** For `CCC1(CC)C[C@@H](C(=O)NCc2ccc(C(N)N)cc2)n2c1c(Cl)nc(NC1CCC1)c2=O`, which Ki (protein: Factor VII heavy chain & Factor VII light chain, PDB entry 4isi) is on record?
**A.** 0.0073 µM (active)

**Q.** With `O=C(O)C(=O)Nc1sc2c(c1C(=O)O)CCSC2` as the compound, how does the Ki (protein: human protein-tyrosine phosphatases 1B, PTP-1B, PDB entry 1gfy) read?
**A.** 8.32 µM (active)

**Q.** With `C[C@H](NC(=O)NC1C2CC3CC(C2)CC1C3)C(=O)N1CC[C@H](c2ccccc2Cl)N1c1ccccc1F` (some centres undefined) as the compound, how does the Ki (protein: rat neurolysin, PDB entry 4fxy) read?
**A.** 0.029 µM (active)

**Q.** With `Cc1nc2cc(OCc3ccc4ccccc4n3)ccc2s1` as the compound, how does the Ki (protein: PDE10A2, PDB entry 4mse) read?
**A.** 0.69 µM (active)

**Q.** Which Ki (protein: PDE10A2, PDB entry 4msc) does the source give for `c1cnc2cc(OCc3ccc4ccccc4n3)ccc2c1` here?
**A.** 1.1 µM (active)

**Q.** With `O=c1[nH]c(=O)n([C@H]2C[C@H](O)[C@@H](CO[P+](O)(O)O)O2)cc1F` as the compound, how does the Ki (protein: human Thymidylate synthase (TS) R163K, PDB entry 3h9k) read?
**A.** 0.014 µM (active)

**Q.** With `O=c1[nH]c(=O)n([C@@H]2O[C@H](CO[P+](O)(O)O)[C@@H](O)[C@H]2O)cc1F` as the compound, how does the Ki (protein: Mt orotidine 5'-monophosphate decarboxylase (OMPDC) D70G mutant, PDB entry 3g1v) read?
**A.** 645 µM (active)

**Q.** Which Ki (protein: ATP-BINDING CASSETTE SUB-FAMILY B MEMBER 10, PDB entry 4ayw) does the source give for `Nc1ncnc2c1ncn2[C@@H]1O[C@H](CO[P+](O)(O)O[P+](O)(O)N[P+](O)(O)O)[C@@H](O)[C@H]1O` here?
**A.** 100 µM (active)

**Q.** Which Ki (protein: 6-phosphofructokinase isozyme 2, PDB entry 3umo) does the source give for `Nc1ncnc2c1ncn2[C@@H]1O[C@H](CO[P+](O)(O)O[P+](O)(O)O[P+](O)(O)O)[C@@H](O)[C@H]1O` here?
**A.** 129 µM (active)

**Q.** What about the Ki (protein: 6-phosphofructokinase isozyme 2, PDB entry 3ump) of the same compound?
**A.** 1030 µM (active)

**Q.** Which Ki (protein: Lipid A export ATP-binding/permease protein msbA, PDB entry 3B5Y) does the source give for `Nc1ncnc2c1ncn2[C@@H]1O[C@H](COP(=O)(O)OP(=O)(O)NP(=O)(O)O)[C@@H](O)[C@H]1O` here?
**A.** 10 µM (active)

**Q.** For `Nc1ncnc2c1ncn2[C@@H]1O[C@H](COS(=O)(=O)NC(=O)[C@@H](N)CO)[C@@H](O)[C@H]1O`, which Ki (protein: Threonine--tRNA ligase, mitochondrial, PDB entry 4eo4) is on record?
**A.** 0.45 µM (active)

**Q.** For `Nc1ncnc2c1ncn2[C@@H]1O[C@H](CO[P+](O)(O)O)[C@@H](O)[C@H]1O[P+](O)(O)O`, which Ki (protein: Aspartate-semialdehyde dehydrogenase ASADH, PDB entry 4r3w) is on record?
**A.** 1000 µM (active)

**Q.** Which Ki (protein: Biotin-[acetyl-CoA-carboxylase] ligase, PDB entry 4dq2) does the source give for `Nc1ncnc2c1ncn2[C@@H]1O[C@H](CO[P+](O)(O)OCC=CCC[C@@H]2SC[C@@H]3NC(=O)N[C@@H]32)[C@@H](O)[C@H]1O` here?
**A.** 0.03 µM (active)

**Q.** With `Cc1ccc2oc(=O)n(CCCCn3cc(CCCCC[C@@H]4SC[C@@H]5NC(=O)N[C@@H]54)nn3)c2c1` as the compound, how does the Ki (protein: Biotin ligase, PDB entry 3v7s) read?
**A.** 0.09 µM (active)

**Q.** For `Nc1ncnc2c1ncn2[C@@H]1O[C@H](CO[P+](O)(O)O[P+](O)(O)C[P+](O)(O)O)[C@@H](O)[C@H]1O`, which Ki (protein: ATP-BINDING CASSETTE SUB-FAMILY B MEMBER 10, PDB entry 4ayx) is on record?
**A.** 200 µM (active)

**Q.** And the Ki (protein: ATP-BINDING CASSETTE SUB-FAMILY B MEMBER 10 MITOCHONDRIAL, PDB entry 4ayt)?
**A.** 200 µM (active)

**Q.** With `CC1(C)O[C@@H]2[C@H](O1)[C@@H](Cn1cc(CCCCC[C@@H]3SC[C@@H]4NC(=O)N[C@@H]43)nn1)O[C@H]2n1cnc2c(N)ncnc21` as the compound, how does the Ki (protein: Biotin ligase, PDB entry 3v7c) read?
**A.** 1.83 µM (active)

**Q.** With `O[C@@H]1[C@H](O)[C@@H](CO[P+](O)(O)O)O[C@H]1n1cnc2c(-c3ccc4ccccc4c3)ncnc21` as the compound, how does the Ki (protein: 2'-deoxynucleoside 5'-phosphate N-hydrolase 1 DNPH1, PDB entry 4p5e) read?
**A.** 2.8 µM (active)

**Q.** What about the Ki (protein: 2'-deoxynucleoside 5'-phosphate N-hydrolase 1 DNPH1, PDB entry 4p5d) of the same compound?
**A.** 1.5 µM (active)

**Q.** For `O=C(N[C@@H](CCCCNC(=O)c1ccc(I)cc1)C(=O)O)N[C@H](C(=O)O)c1ccc(O)cc1`, which Ki (protein: Glutamate carboxypeptidase 2 GCPII, PDB entry 4oc5) is on record?
**A.** 0.085 µM (active)

**Q.** For `O=C(N[C@@H](CCCCNC(=O)c1ccc(I)cc1)C(=O)O)N[C@@H](Cc1ccncc1)C(=O)O`, which Ki (protein: Glutamate carboxypeptidase 2 GCPII, PDB entry 4oc4) is on record?
**A.** 0.105 µM (active)

**Q.** With `O=C(N[C@@H](CCCCNC(=O)c1ccc(I)cc1)C(=O)O)N[C@@H](Cc1ccco1)C(=O)O` as the compound, how does the Ki (protein: Glutamate carboxypeptidase 2 GCPII, PDB entry 4oc3) read?
**A.** 0.0053 µM (active)

**Q.** Which Ki (protein: Glutamate carboxypeptidase 2 GCPII, PDB entry 4oc1) does the source give for `O=C(N[C@@H](CCCCNC(=O)c1ccc(I)cc1)C(=O)O)N[C@@H](C[C@H]1CO1)C(=O)O` here?
**A.** 0.254 µM (active)

**Q.** Which Ki (protein: Glutamate carboxypeptidase 2 GCPII, PDB entry 4oc2) does the source give for `C#CC[C@H](NC(=O)N[C@@H](CCCCNC(=O)c1ccc(I)cc1)C(=O)O)C(=O)O` here?
**A.** 0.0053 µM (active)

**Q.** Which Ki (protein: Glutamate carboxypeptidase 2 GCPII, PDB entry 4oc0) does the source give for `O=C(N[C@@H](CCCCNC(=O)c1ccc(I)cc1)C(=O)O)NC1(C(=O)O)CC1` here?
**A.** 0.318 µM (active)

**Q.** With `CSCC[C@H](NC(=O)[C@H](CC(C)C)NC(=O)CNC(=O)[C@H](Cc1ccccc1)NC(=O)[C@H](Cc1ccccc1)NC(=O)[C@H](CCC(N)=O)NC(=O)[C@H](CCC(N)=O)NC(=O)[C@@H]1CCCN1C(=O)[C@H](CCCCN)NC(=O)[C@@H]1CCCN1C(=O)[C@@H](N)CCCNC(N)N)C(=O)O` as the compound, how does the Ki (protein: Substance-P receptor, PDB entry 2ks9) read?
**A.** 9020 µM (active)

**Q.** And the Ki (protein: Substance-P receptor, PDB entry 2ksa)?
**A.** 871 µM (active)

**Q.** And the Ki (protein: Substance-P receptor, PDB entry 2ksb)?
**A.** 754 µM (active)

**Q.** Which Ki (protein: ANGIOTENSIN-CONVERTING ENZYME, ANCE, PDB entry 4aa2) does the source give for `CC[C@H](C)[C@H](NC(=O)[C@H](CCCCN)NC(=O)[C@@H]1CCCN1C(=O)[C@@H](N)CCCNC(N)N)C(=O)N1CCC[C@H]1C(=O)N1CCC[C@H]1C(=O)O` (H-[Orn(CH(NH2)2)]PKIPP-OH) here?
**A.** 107 µM (active)

**Q.** Which Ki (protein: Apoptosis regulator Bcl-XL, PDB entry 3fdm) does the source give for `CC(C)C[C@@H](CC(=O)NCC(=O)N[C@@H](CC(=O)O)C(=O)N[C@@H](C)C(=O)N[C@@H](Cc1ccccc1)C(=O)N[C@@H](CC(N)=O)C(=O)N[C@@H](CCCNC(N)N)C(N)=O)NC(=O)[C@H](CCCCN)NC(=O)[C@H]1CCC[C@@H]1NC(=O)[C@H](CC(C)C)NC(=O)[C@H]1CCC[C@@H]1NC(=O)[C@H](CCCNC(N)N)NC(=O)[C@H]1CCC[C@@H]1NC(=O)[C@H](C)NC(=O)[C@H]1CNC[C@@H]1N` (X1-A[X2][Orn(CH(NH2)2)][X2]L[X2]K[β3hL]GDAFN[Orn(CH(NH2)2)]-NH2) here?
**A.** 0.002 µM (active)

**Q.** For `CSCC[C@H](NC(=O)[C@H](CC(C)C)NC(=O)[C@H](CC(C)C)NC(=O)[C@@H]1CCCN1C(=O)[C@@H](N)Cc1cnc[nH]1)C(=O)N[C@@H](CCCNC(N)N)C(=O)N[C@@H](CC(C)C)C(=O)N[C@@H](CC(C)C)C(=O)N[C@@H](Cc1cnc[nH]1)C(=O)N[C@@H](Cc1cnc[nH]1)C(=O)N1CCC[C@H]1C(=O)N[C@@H](CO)C(=O)O` (H-HPLLM[Orn(CH(NH2)2)]LLHHPS-OH), which Ki (protein: Estrogen receptor beta, PDB entry 4j26) is on record?
**A.** 3.64 µM (active)
